Screening data (PubChem BioAssay)
An excerpt weighted towards active compounds, which were near 3.4% of everything screened.
m-calpain inh: blocks pig calpain II enzyme activity | purified calpain II, fluorogenic peptide substrate, 30 min | inhibition, % at 16 µM | 220,000 tested, 0.37% active;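 active = inhibition above about 50%, limit read from the data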
Mcl1-Noxa inh: Mcl-1/Noxa interaction inhibition; Q07820; TR-FRET Mcl-1/Noxa peptide binding, 2 h; inhibition, % at 21.7 µM; 220,000 tested, 1.5% active; AID 1022;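 active = compounds that cut the protein-peptide binding signal by more than 50% relative to plate controls in a single-dose test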;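 note: His-tagged Mcl-1 with rhodamine Noxa BH3 peptide and terbium anti-His antibody; 0% = Mcl-1 plus Noxa peptide wells and 100% = peptide-only wells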
NCF1 inh: p47phox (human) inhibition; P14598; p47phox/p22phox peptide binding, fluorescence polarization, 2 h; inhibition, % at 24.7 µM; 220,000 tested, 0.53% active; AID 1274;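 active = inhibition above about 30%, limit read from the data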;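 note: 0% = p47phox with labelled peptide and 100% = labelled peptide alone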
Mcl1-Bid inh: disrupts binding of human Mcl-1 to Bid peptide; inhibition, % at 21.7 µM; AID 1021; 220,000 tested, 0.97% active; TR-FRET Mcl-1/Bid-Dy647 peptide binding, 1536-well; Q07820;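 active = compounds that cut the binding signal by more than half at the single screening dose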;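 note: His-tagged Mcl-1 with europium anti-His antibody binding Bid BH3 peptide; 0% = Mcl-1 plus peptide wells and 100% = peptide-only wells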
Bim-Mcl-1: disrupts Bim peptide binding to human Mcl-1; Q07820; Bead-based flow cytometry, Bim peptide-Mcl-1 binding; inhibition, % at 10 µM; 190,000 tested, 0.1% active; in the data active = inhibition above about 40%;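 note: 0% = no compound tracer wells and 100% = peptide blocker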
14-3-3 Bad PPI: disrupts binding of bovine 14-3-3 zeta to phospho-Bad peptide; TR-FRET 14-3-3zeta/Dy647-pBad peptide displacement, 1 h; inhibition, % at 21.7 µM; 220,000 tested, 0.71% active; P63103;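 active = inhibition above about 70%, limit read from the data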;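 note: 0% = full 14-3-3 plus peptide FRET controls and 100% = background without 14-3-3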
Target sequence (P63103 whole entry, looked up): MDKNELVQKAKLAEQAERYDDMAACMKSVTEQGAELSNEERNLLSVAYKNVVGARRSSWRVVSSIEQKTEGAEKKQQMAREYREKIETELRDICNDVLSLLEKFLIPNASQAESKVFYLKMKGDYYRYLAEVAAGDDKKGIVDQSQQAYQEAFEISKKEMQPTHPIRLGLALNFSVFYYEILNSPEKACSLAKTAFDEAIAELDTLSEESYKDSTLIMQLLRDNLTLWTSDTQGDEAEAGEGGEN
An asterisk follows results filed as active; i = inactive; nt = not tested or not shown; + = active, no number; [ ] = remark or other dose.

SMILES	m-calpain inh	Mcl1-Noxa inh	NCF1 inh	Mcl1-Bid inh	Bim-Mcl-1	14-3-3 Bad PPI
O=C1C(Cl)=C(Nc2ccc3cn[nH]c3c2)C(=O)c2ccccc21	-14	93*	29	-67	nt	-2
Cc1cc2nnc(SCC(=O)NCC3CCCO3)n2c2ccccc12 (stereo unspecified)	8	12	-5	-16	2	-6
Cn1c2c(c(=O)n(C)c1=O)C(CC(=O)Nc1ccccc1)C(=O)N2 (stereo unspecified)	92*	17	-2	-2	-2	-24
O=C(/C=C/c1ccco1)Nc1ccccc1C(=O)O	25	52*	-4	-56	2	34
Cc1ccc(N=Nc2ccc(N)cc2C)c(S(N)(=O)=O)c1	-12	52*	-1	15	nt	3
COc1cccc(/C=N/Nc2snc(SC)c2C#N)c1	-19	14	-16	-15	-2	13
O=CN/C=C/c1cc(O)ccc1O	-52	57*	-9	-196	nt	0
O=C(c1ccco1)N1C(=O)c2cccc3c(S(=O)(=O)N4CCCC4)ccc1c23	-173	61*	1	78*	-10	4
CCOCC(=O)Nc1ccc(S(=O)(=O)N2CCOCC2)cc1	-5	12	-2	1	1	-9
O=C(Cn1cccn1)c1ccccc1	9	-8	0	-11	2	-11
CC(C)C[C@H](NC(=O)c1nc[nH]c1C(=O)N[C@@H](CCCCNC(=O)OC(C)(C)C)C(=O)OC(C)(C)C)C(=O)OC(C)(C)C	48	-94	5	-58	nt	-3
N#Cc1ccsc1NC(=O)CSc1ncnc2ccccc12	-52	68*	-25	-8	-1	1
CC12CCC(C(=O)N3CCN(Cc4ccccc4)CC3)(OC1=O)C2(C)C (stereo unspecified)	-7	-3	32*	-14	-1	-7
COc1ccc(CNC(=O)C(c2ccncc2)N(C(=O)Cc2cccs2)c2ccc(C)cc2)cc1 (stereo unspecified)	2	-8	-12	-13	-1	7
CCCCC(=O)OCC(=O)Nc1ccc(SC(F)F)cc1	-8	15	-15	-18	-1	-1
O=C(CCOc1ccccc1)Nc1ccc(S(=O)(=O)N2CCCC2)cc1	57*	-2	-9	-14	-3	-4
CCC(=O)N1CCc2cc(S(=O)(=O)NC(C(=O)NC3CCCc4ccccc43)C(C)C)ccc21 (stereo unspecified)	-36	-7	-8	7	-3	5
CCC1(O)CC(C(=O)OC)=NN1C(=O)c1ccccc1 (stereo unspecified)	6	64*	-2	-11	-2	-13
S=C(NNc1ccnc2cc(Cl)ccc12)Nc1ccc(Cl)cc1Cl	-32	85*	-19	62*	nt	92*
CCCCC1=CC2=CC(=O)C(C)(OC(=O)c3cnc4ccccc4n3)C(=O)C2=CO1 (stereo unspecified)	-38	62*	4	-17	nt	0
CCOc1ccc(NC(=O)Nc2ccc3c(c2)N(C)C(=O)CS3)cc1	-25	16	-33	-23	0	3
COC(=O)/C(=C/c1cn(C)c2ccccc12)[N+](=O)[O-]	15	22	-16	-10	-2	12
COc1ccc(-c2cc(C(F)(F)F)nc(SCC(=O)N3CCOCC3)n2)cc1OC	-72	3	-1	-4	0	-8
O=C(CN1CCCCC1)Nc1ccccc1-c1ccccc1	16	11	-8	-15	-4	-4
Cc1nc(NCCN2CCOCC2)c2nnn(Cc3ccccc3Cl)c2n1	-14	10	-7	1	0	-3
Cc1ccc(C(=O)N/N=C/c2ccc(-c3ccccc3[N+](=O)[O-])o2)cn1	18	19	-17	-30	0	5
Cc1cc(C)c(-c2cc(NC(=O)COC(=O)c3ccc(CO)cc3)n(-c3ccccc3)n2)cc1C	-16	-12	+	6	-3	-3
CCn1c2ccccc2c2cc(N)ccc21	-232	62*	-3	-7	-8	2
C(=N\N1CCN(Cc2ccccc2)CC1)/c1ccccc1	3	-5	-1	-73	nt	4
COc1ccc(C2CC(c3ccccc3)Nc3nc(N)nn32)cc1 (stereo unspecified)	16	-1	-5	71*	0	-14
